In all, about 63,000 compounds went through this assay and about 1,100 (1.7%) were called active.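 The calls were made as follows: active = compounds whose percent cytotoxicity in the single-dose primary screen, scaled between solvent and toxic-drug controls, exceeds 50; inactive = the rest.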 The list comes from a sample in which actives are over-represented; it also holds similar structures and randomly drawn compounds. Entries with a potency or affinity are not part of this list.
test: viability loss of HPDE-C7K cells – cell-based, fluorescence, HTS, primary screen (AID 431); settings: HPDE-C7K KRASV12 cells, Alamar Blue viability, 48 h; at 10 µM; hits give high values;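 also: 0% = DMSO solvent wells and 100% = doxorubicin-treated wells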

SMILES	cytotoxicity
O=C(NCc1cccc(F)c1)c1noc2c1CCCC2	-1.2% (inactive)
CCOC(=O)c1c(C)oc2c1c(C=NCC1CCCO1)c(O)c1ccccc12 (stereo not drawn)	-16.3% (inactive)
COc1cc(-c2nnc(COc3ccc4cc(Br)ccc4c3)o2)cc(OC)c1OC	75.7% (active)
COc1ccc(-c2nc3c(c(=O)n(C)c(=O)n3C)n2CC2CC(c3ccccc3)=NO2)cc1OC (stereo not drawn)	53.3% (active)
COc1cccc(N2C(=O)CC(N3CCC(C(N)=O)(N4CCCCC4)CC3)C2=O)c1 (stereo not drawn)	-2.6% (inactive)
CCOc1cc(C2c3c(n[nH]c3C)C(=O)N2c2ccc(Br)cc2)ccc1O (stereo not drawn)	21.7% (inactive)
O=C(c1cc(-c2ccccn2)nc2c(Cl)cccc12)N1CCN(C(=O)C2CCCO2)CC1 (stereo not drawn)	0.1% (inactive)
CC1(C)CC(=O)C(C=Nc2ccc3[nH]ncc3c2)=C(O)C1	14.8% (inactive)
O=C1C(=O)N(Cc2ccco2)C(c2cccc(Cl)c2)/C1=C(\O)c1ccc2c(c1)OCCO2 (stereo not drawn)	2.2% (inactive)
COc1cc(S(=O)(=O)N2CCN3CCCC3C2)ccc1-n1cnnn1 (stereo not drawn)	6.5% (inactive)
O=C(O)CCN1C(=O)C2C3C=CC(C3)C2C1=O (stereo not drawn)	4.7% (inactive)
Cc1nc(NCCCN2CCOCC2)c2oc3ccccc3c2n1	6.7% (inactive)
CCCCCC(=O)N1CCN(c2ccc(C(C)=O)cc2F)CC1	0.9% (inactive)
COC(=O)CSC1=C(C#N)C(c2ccccc2)CC(=O)N1 (stereo not drawn)	-15.7% (inactive)
CCC(C)(C(=O)NC1CCCCC1)N(CC1CCCO1)C(=O)c1ccccn1 (stereo not drawn)	-5.6% (inactive)
COC(=O)c1c(C)oc(C)c(C(=O)OC)c1=O	0.6% (inactive)
CC(C)C(=O)NC(c1ccco1)c1ccc2cccnc2c1O (stereo not drawn)	-36.3% (inactive)
COc1ccc(C2=CC(c3ccc(OC)c(OC)c3)n3nnnc3N2)c(OC)c1 (stereo not drawn)	4% (inactive)
CCn1c2ccccc2c2cc(N)ccc21	22.9% (inactive)
O=S(=O)(NCc1cccs1)c1cccc2cccnc12	6.5% (inactive)
Cc1nc2ccccn2c(=O)c1CCN1CCC(C(=O)c2ccc(F)cc2)CC1	10.8% (inactive)
O=C(CSc1nc2ccccc2c(=O)n1C1CC1)NCc1ccccc1	3.5% (inactive)
O=C(CC12CC3CC(CC(C3)C1)C2)N1CCOCC1	-7.8% (inactive)
Cc1ccc2c(c1)c(C)c(C)n2CC(O)Cn1nc(C)cc1C (stereo not drawn)	-6.3% (inactive)

SMILES	cytotoxicity
Cc1ccccc1C(=O)N1CCC(C(=O)Nc2cccc(F)c2)CC1	3% (inactive)
Cc1noc(C)c1COC(=O)CCCOc1ccc(Cl)cc1Cl	5.6% (inactive)
COc1ccccc1NC(=O)N(Cc1ccco1)Cc1cc2ccc(C)c(C)c2[nH]c1=O	63.7% (active)
CCn1c(SCC(=O)N2CCc3ccccc32)nnc1-c1ccncc1	-9.5% (inactive)
COc1ccc(C2=Nn3c(nnc3-c3ccccc3)SC2)cc1OC	0.4% (inactive)
CCCCCc1c(C)nc(NCc2ccccc2)[nH]c1=O	2.9% (inactive)
CS(=O)(=O)N1CCc2cc(S(=O)(=O)N3CCN(Cc4ccc5c(c4)OCO5)CC3)ccc21	7.7% (inactive)
CCN1CCN(C(=O)C2CCN(Cc3nc(-c4cccc(Cl)c4)oc3C)CC2)CC1	1.9% (inactive)
O=C(CNS(=O)(=O)c1cccs1)N1CCCC1	-3.8% (inactive)
CC(C)(C)c1cc(C(=S)N2CCN(CCO)CC2)cc(C(C)(C)C)c1O	-13.9% (inactive)
Cc1cccn2c(=O)c3cc(C(=O)N4c5ccccc5CC4C)n(C)c3nc12 (stereo not drawn)	77.7% (active)
CC(C)(C)c1ccc(-c2nc(C#N)c(NCc3ccncc3)o2)cc1	60.5% (active)
CCSc1nnc([C@@H]2CCCN2C(=O)OC(C)(C)C)o1	-8.4% (inactive)
CC(=Nc1ccccc1)Nc1ccccc1	-3.8% (inactive)
Cc1cc(C)n(CC(O)Cn2c3ccccc3c3ccccc32)c(=O)n1 (stereo not drawn)	11.5% (inactive)
O=C(Cc1cn2ccsc2n1)Nc1nc2c(s1)CCCC2	23.2% (inactive)
OC(CN1CCOCC1)CN1CCOCC1	13.2% (inactive)
Cc1ccc(S(=O)(=O)N(C)Cc2nc(-c3ccncc3)no2)cc1	-0.7% (inactive)
CCOC(=O)CSC1=C(C#N)C(c2sccc2C)CC(=O)N1 (stereo not drawn)	52% (active)
Cc1cccc(NC(=O)c2ccc(S(=O)(=O)N3CCCCC3)cc2)n1	2.7% (inactive)
CCC(=O)Nc1cc(NC(=O)CSc2ncc(-c3ccc(F)cc3)n2Cc2ccco2)ccc1C	3.3% (inactive)
Cc1ccc(/C=c2/sc3nnc(-c4ccccc4Cl)n3c2=O)o1	50.1% (active)
Cc1nc(Nc2ccccc2)[nH]c(=O)c1CCC(C)C	-10.7% (inactive)
CC(=O)C1=C(C)NC(SCC(=O)c2cc(Cl)ccc2Cl)=C(C#N)C1c1ccco1 (stereo not drawn)	60.7% (active)

SMILES	cytotoxicity
Cc1cc(-c2ccccc2)nc(N2CCN(c3ccccn3)CC2)n1	5.4% (inactive)
COc1ccc(Cl)c(Cn2c(NCCCN(C)C)nc3c2c(=O)n(C)c(=O)n3C)c1	-1.8% (inactive)
Cn1c(Sc2nc3ccccc3n2C)nc2ccccc21	21.7% (inactive)
COc1ccc(C2CC(=O)N3C(=C2C#N)SCC3(O)c2ccccc2)cc1 (stereo not drawn)	12.5% (inactive)
Cc1[nH]c2ccc(-c3nnc(SCC(=O)c4ccccc4F)o3)cc2c1C	78.5% (active)
CCn1cc(C(=O)NCCc2ccccc2)c(=O)c2cc(F)c(N3CCN(C)CC3)cc21	50.5% (active)
C=CCn1c(SCC(=O)NCc2ccco2)nc2sc3c(c2c1=O)CCCCC3	6% (inactive)
Cc1cc(C(=O)Nc2sc(C)c(C)c2C#N)no1	-0.7% (inactive)
Cn1c(=O)c2c(nc(NCCCN3CCOCC3)n2Cc2ccc(Cl)c(Cl)c2)n(C)c1=O	-1.2% (inactive)
CCN(CC)c1ccc2c(C)c(CN3CCOCC3)c(=O)oc2c1	26.6% (inactive)
Cc1c(C(=O)N2CCOCC2)[nH]c2c1C(=O)CC(c1ccccc1Cl)C2 (stereo not drawn)	55.9% (active)
NS(=O)(=O)c1ccc(S(=O)(=O)NCCc2ccccc2)cc1	-1.8% (inactive)
COC(=O)c1ccc(OC(=O)c2ccccn2)cc1	-2% (inactive)
CCOC(=O)c1sc2nc(NC(=O)C(C)(C)C)sc2c1C	2.1% (inactive)
OCCN(CCO)c1ncnc2c1sc1nc(N3CCOCC3)c3c(c12)CCCC3	34.4% (inactive)
COC(=O)c1cc(N2C(=O)C3C(C2=O)C2(C)C=CC3(C)O2)ccc1Cl (stereo not drawn)	8% (inactive)
Cc1ccc(C(=O)CSc2nnc(CNc3nc(-c4ccccc4)cs3)n2C)cc1	4.1% (inactive)
Cc1nc(C)c(C(=O)NCc2ccc(Cl)cc2)o1	-5.4% (inactive)
Cc1ccc(Nc2nc(C)c(CCC(C)C)c(=O)[nH]2)cc1	1.8% (inactive)
Cc1ccc(Cl)cc1N1CCN(C(CC(C)C)c2nnnn2CC2CCCO2)CC1 (stereo not drawn)	39.6% (inactive)
CCc1nnc(NC(=O)c2ccc(COc3ccc(C)cc3)o2)s1	-2.5% (inactive)
O=CNC1CCCc2c1[nH]c1ccc(Cl)cc21 (stereo not drawn)	12.8% (inactive)
C/C=C(\CS(=O)(=O)c1ccccc1)S(=O)(=O)c1ccccc1	42.2% (inactive)
O=C(CN1C(=O)C2C3C=CC(C3)C2C1=O)N1CC(=O)N(CCc2ccccc2)C(=O)C1 (stereo not drawn)	-4.4% (inactive)

SMILES	cytotoxicity
COc1ccc(CC(C)N2CCN(c3ccccc3OC)CC2)cc1OC (stereo not drawn)	8.7% (inactive)
CCC(C)C(=O)Nc1c2c(nc3c1CCC3)CCCC2 (stereo not drawn)	-5.8% (inactive)
CC1CCN(CC(O)COC2CCC(C(C)(C)C)CC2)CC1 (stereo not drawn)	50.3% (active)
CC(C)OCCCNC(=O)c1ccc(NC(=O)C2CCCO2)cc1 (stereo not drawn)	-5.7% (inactive)
O=C(c1ccco1)N1CCN(c2ncnc3c2cnn3-c2ccccc2)CC1	-0.8% (inactive)
CC(O)C(O)C(O)C(O)C1NCCS1 (stereo not drawn)	5.8% (inactive)
Cc1noc(C)c1COC(=O)c1ccc2c(c1)OCCO2	4.7% (inactive)
Cc1nc(NC(=O)c2oc3ccccc3c2C)sc1C(=O)N(C)C	12.9% (inactive)
Cn1nnnc1SCc1nc2ccccc2[nH]1	3.7% (inactive)
Cc1[nH]c(=O)[nH]c1CN1CCCCC1	-10.3% (inactive)
O=C1CC(O)(C(F)(F)F)Oc2c1ccc1ccccc21 (stereo not drawn)	88.6% (active)
N#Cc1ccsc1NC(=O)CSc1ncn[nH]1	-18.4% (inactive)
O=C(CN1CCN(c2ccccc2F)CC1)Nc1ccccc1F	-7% (inactive)
N#CCCn1c(-c2nonc2NC(=O)c2ccccc2Cl)nc2ccccc21	41.9% (inactive)
COc1ccc(N2CC(C(=O)NC3CC(C)(C)NC(C)(C)C3)CC2=O)cc1 (stereo not drawn)	-5% (inactive)
Cc1onc(-c2ccccc2)c1C(=O)OCC(=O)Nc1ccc2c(c1)OCO2	1.3% (inactive)
Cc1csc(SCc2c(C(=O)O)oc3ccccc23)n1	-0.8% (inactive)
O=C(COc1ccccc1)Nc1cccc(-c2nnc(-c3ccccc3)o2)c1	8.5% (inactive)
CCN(CC)S(=O)(=O)c1ccc(N2CCCC2)c(C(=O)OCC(=O)/C(C#N)=C(\C)N)c1	10.5% (inactive)
COc1cc(C(=O)N2CCN(c3ccc(C)cc3C)CC2)cc(OC)c1OC	28.6% (inactive)
COc1ccc(Cl)cc1S(=O)(=O)n1nnc2ccccc21	4.4% (inactive)

Reference: PubChem BioAssay AID431 (Sanford-Burnham Center for Chemical Genomics, 2006)
